Measured values from the supplement of paper PMC12024529.
Where “and” joins values, the source holds several entries; their conditions need not be identical. Equal entries are not always repeated.

System: HEK293 WT BDD-FVIII-Gluc
Assay: secreted FVIII-Gluc luciferase Z-score vs DMSO control; higher = more FVIII-Gluc secretion
Settings: 5 µM
Procedure: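 Natural plant-compound library (480 compounds, ST catalogue IDs) screened on HEK293 cells stably expressing WT BDD-FVIII-Gaussia luciferase fusion at 5 µM. Secreted Gluc activity in the medium is given as a Z-score relative to DMSO controls.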

Row | Compound | secreted FVIII-Gluc luciferase Z-score
1 | C=C(CO)C1Cc2c(ccc3c(=O)c4c(oc23)COc2cc(OC)c(OC)cc2-4)O1 (stereo not given) | 0.0519
2 | Cc1c(C)c2c(c(C)c1O)CC[C@@](C)(CCC[C@H](C)CCC[C@H](C)CCCC(C)C)O2 | 0.497
3 | COc1ccc(-c2oc3cc(OC)c(OC(C)=O)c(OC)c3c(=O)c2OC)cc1OC(C)=O | -0.47
4 | Nc1ncnc2c1ncn2C1OC(COP(=O)(O)OP(=O)(O)OP(=O)(O)O)C(O)C1O (stereo not given) | 0.477
5 | C=CC(C)(O)CCC=C(C)C (stereo not given) | -0.395
6 | COc1c(-c2ccc(O)c(O)c2)oc2cc(O)cc(O)c2c1=O | -0.415
7 | CC(C)[C@@H]1CC[C@@H](C)C[C@H]1OC(=O)[C@@H](C)O | -0.146
8 | COC(=O)[C@H]1[C@H]2C[C@H]3c4[nH]c5ccccc5c4CCN3C[C@@H]2CC[C@@H]1O | -1.15
9 | COc1cc2oc(-c3ccccc3)cc(=O)c2cc1OC | 0.82
10 | NC(Cc1c[nH]c2ccccc12)C(=O)NCC(=O)O (stereo not given) | -1.06
11 | OC1CCC2Cc3ccccc3N=C12 (stereo not given) | -0.361
12 | O=c1c(O)c(-c2ccc(O)cc2)oc2cc(O)cc(O)c12 | -0.239
13 | O=c1cc(-c2cccc(O)c2)oc2cc(O)ccc12 | -0.00771
14 | Nc1ncnc2c1ncn2C1OC(CO)C(O)C1OP(=O)(O)O (stereo not given) | -0.295
15 | Cc1cc(O)cc(O)c1 | 0.642
16 | CC(=O)C1=C(O)C=C2Oc3c(C(C)=O)c(O)c(C)c(O)c3[C@]2(C)C1=O | 1.04
17 | NC(Cn1ccc(=O)c(O)c1)C(=O)O (stereo not given) | 0.208
18 | CC1(C)CC[C@]2(C(=O)O)CC[C@]3(C)C(=CCC4[C@@]5(C)CC[C@H](O)C(C)(C)C5[C@H](O)C[C@]43C)C2C1 (stereo not given in full) | 0.207
19 | O=c1c(O)c(-c2ccc(O)cc2O)oc2cc(O)cc(O)c12 | 0.571
20 | COc1c(O)cc2oc3cc(O)c(CC=C(C)C)c(O)c3c(=O)c2c1CC=C(C)C | 0.316

Row | Compound | secreted FVIII-Gluc luciferase Z-score
21 | CC(=O)c1c(O)c(C)c(O)c2c1OC1=CC(=O)C(C(C)=O)C(=O)[C@@]12C (stereo not given in full) | -5.07
22 | COc1cc(O)c2c(=O)cc(-c3ccccc3)oc2c1 | 1.12
23 | COc1cc(/C=C/C(=O)CC(=O)/C=C/c2ccc(O)c(OC)c2)ccc1O | 0.567
24 | COc1ccc2cc1Oc1ccc(cc1)C[C@H]1c3cc(c(OC)cc3CCN1C)Oc1c(OC)c(OC)cc3c1[C@H](C2)N(C)CC3 | 0.132
25 | O=C1c2ccccc2C(=O)c2c(O)c(O)cc(O)c21 | -0.332
26 | Cc1ccc(C(=O)[C@@H]2[C@H]3C4COC(O4)C(=O)[C@@H]3[C@H]3C=Cc4ccccc4N32)cc1 (stereo not given in full) | -0.368
27 | CC(=O)OC1CCC2(C)C(=CCC3C2CC[C@]2(C)C(C(C)=O)CCC32)C1 (stereo not given in full) | 0.0308
28 | Cn1cnc2c1c(=O)[nH]c(=O)n2C | 0.889
29 | CC(C)(CO)[C@@H](O)C(=O)NCCCO | 1.71
30 | Nc1ccccc1C(=O)CC(N)C(=O)O (stereo not given) | -1.11
31 | COc1ccc(-c2coc3cc(O)ccc3c2=O)cc1 | 0.632
32 | Cc1c(C(=O)O)c(O)cc2c1C(=O)c1c(O)c([C@H]3O[C@H](CO)[C@@H](O)[C@H](O)[C@H]3O)c(O)c(O)c1C2=O | 0.527 and 0.738
33 | O=c1cc(-c2cccc(O)c2)oc2c(O)c(O)ccc12 | -0.194
34 | N[C@H](CCC(=O)O)C(=O)O | -0.453
35 | Cc1ccc(CC(Cc2nc3ccccc3[nH]2)c2nc3ccccc3[nH]2)cc1 (stereo not given) | 0.284
36 | O=C1OC(=O)C2C3CCC(O3)C12 (stereo not given) | -0.862
37 | C[C@@H]1O[C@@H](O[C@H]2[C@H](Oc3cc(O)c4c(c3)O[C@H](c3ccc(O)cc3)CC4=O)O[C@H](CO)[C@@H](O)[C@@H]2O)[C@H](O)[C@H](O)[C@H]1O | 1.39
38 | COc1c(-c2ccccc2)oc2c(ccc3occc32)c1=O | 0.489
39 | CC[C@H](/C=C/[C@@H](C)[C@H]1CC[C@H]2[C@@H]3CC=C4C[C@@H](O)CC[C@]4(C)[C@H]3CC[C@]12C)C(C)C | 0.586
40 | CN1C(=O)CC[C@H]1c1cccnc1 | -0.0585
